The text below walks through data of PubChem BioAssay (Tox21).

Records with an inconclusive call do not appear. Active and inactive are the calls of the source. Calls follow the shape of the dose curve; as a rule, active = well fitted curve in the direction sought with a large enough effect in the repeat runs; inconclusive = weak or mixed curves; inactive = no such curve, though single readings can be large; an effect the other way counts as inactive or inconclusive.
% is scaled to controls: 0 for no effect and ±100 for the full control effect; potency is read from the fitted curve at half-maximal effect.

The first assay is described as follows: qHTS assay for small molecule disruptors of the mitochondrial membrane potential (AID 720635). The settings on record: HepG2 mitochondrial membrane potential, Mito-MPS dye ratio; series mostly up to 83.2 µM; ratio activity, negative = MMP loss: at the top concentration. Summed up:
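Mitochondrial membrane potential tracked with Mito-MPS dye, red aggregates (ex 540/em 590 nm) against green monomers (ex 490/em 535 nm). Compound treatment 1 hr at 37C, dye 30 min in HepG2.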
On the technique in general: In qHTS, concentration-response curves come from the screen itself.
For `O=C1OC(=O)C2C3C=CC(C3)C12` (configuration not stated), the “ratio activity, negative = MMP loss” value is 7.25% (inactive). Same read-out and setting: in the case of `C[N+](C)(C)CCOC(=O)CCC(=O)OCC[N+](C)(C)C` it was 5.51% (inactive). On the same count and under the same terms, then `C[C@H]1C[C@H]2[C@@H]3CCC4=CC(=O)C=C[C@]4(C)[C@@]3(Cl)[C@@H](O)C[C@]2(C)[C@@]1(O)C(=O)CO`, with -11.9% (inactive); and `CC(C)(O)c1ccc(CNC(=O)c2cccnc2Oc2ccc(F)cc2)cc1`, with 20% (inactive). For the molecule `O=S(=O)(Oc1ccc(Cl)cc1)c1ccccc1`, the Potency is 19.3 µM (active). In the case of `CC(C)CC(=O)C1C(=O)c2ccccc2C1=O`, the Potency was 4.33 µM (active). Turning to `COc1cc2nc(N3CCN(C(=O)C4COc5ccccc5O4)CC3)nc(N)c2cc1OC` (configuration not stated), the “ratio activity, negative = MMP loss” value is -22.3% (inactive). For `COc1ccc(C(=O)c2ccc(OC)cc2O)c(O)c1`, the Potency is 6.16 µM (active). Still for that read-out and setting: in the case of `COC(=O)C1=C(C)NC(COC(N)=O)=C(C(=O)OC(C)C)C1c1cccc(Cl)c1Cl` (configuration not stated) it was 26.6 µM (active).

A further assay in a line: qHTS assay to test for compound auto fluorescence at 590 nm (red) in HepG2 cells (AID 720674). To be noted: HepG2 autofluorescence, red 540/590 nm, 1 h; series mostly up to 91.3 µM; fluorescence, relative to Rose Bengal: at the top concentration. Summed up:
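We screened compounds on adherent HepG2 cells, incubating them for an hour at 37 C in 5% CO2 before reading emission at 590 nm under 540 nm excitation; values reflect equivalence to Rose Bengal sodium fluorescence.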
As for `NCC(=O)CCC(=O)O`, the “fluorescence, relative to Rose Bengal” value is 0.244% [at 46 µM] (inactive). Still for that read-out and setting: in the case of `O=C1OC(=O)C2C3C=CC(C3)C12` (configuration not stated) it was -0.0934% (inactive); in that of `C=C(C)C(=O)OCCOCC`, 0.167% (inactive). In the case of `CC1(c2ccccc2)OC(C(=O)O)=CC1=O` (configuration not stated), the “fluorescence, relative to Rose Bengal” value is 0.0002% [at 46 µM] (inactive). The same measure, in the same setting: in the case of `C[N+](C)(C)CCOC(=O)CCC(=O)OCC[N+](C)(C)C` it was -0.54% [at 46 µM] (inactive); in that of `CC(=O)c1ccc2c(c1)N(CCCN(C)C)c1ccccc1S2`, -0.407% [at 18.6 µM] (inactive). Same read-out and setting: then `CN1CCN(C(c2ccccc2)c2ccccc2)CC1`, with 0.313% [at 18.6 µM] (inactive); and `CC1=CC=C(C(C)C)CC1`, with 0.0143% (inactive). Still for that read-out and setting: then `C[C@H]1C[C@H]2[C@@H]3CCC4=CC(=O)C=C[C@]4(C)[C@@]3(Cl)[C@@H](O)C[C@]2(C)[C@@]1(O)C(=O)CO`, with 0.354% [at 46 µM] (inactive); and `CC(C)(O)c1ccc(CNC(=O)c2cccnc2Oc2ccc(F)cc2)cc1`, with -0.139% (inactive). Regarding `c1ccc(CNCCNCc2ccccc2)cc1`, the “fluorescence, relative to Rose Bengal” value was 0.249% [at 46 µM] (inactive).

Take `CC(COCCO)OCCO` (configuration not stated): the “fluorescence, relative to Rose Bengal” value was 0.0078% (inactive). On to `O=S(=O)(Oc1ccc(Cl)cc1)c1ccccc1`, for which the “fluorescence, relative to Rose Bengal” value was -0.0901% (inactive). The same measure, in the same setting: then `COS(=O)(=O)C(F)(F)F`, with 0.0716% [at 95.7 µM] (inactive); and `CCNc1cc(O)ccc1C`, with 2.23% (inactive). On the same count and under the same terms, in the case of `O=C(c1ccc(F)cc1)C1CCN(CCn2c(=S)[nH]c3ccccc3c2=O)CC1` it was 0.0484% [at 46 µM] (inactive).

Regarding `CCN(CC)c1ccc2c(-c3ccccc3C(=O)O)c3ccc(=[N+](CC)CC)cc-3oc2c1`, the Potency was 1 µM (active).

Regarding `ClCCOCCOCCCl`, the “fluorescence, relative to Rose Bengal” value was 0.202% (inactive). Same read-out and setting: then `CCCCc1ncc(/C=C(\Cc2cccs2)C(=O)O)n1Cc1ccc(C(=O)O)cc1`, with -0.439% [at 46 µM] (inactive); and `CC(=O)NO`, with -0.227% [at 46 µM] (inactive). For the molecule `COc1cc2nc(N3CCN(C(=O)C4COc5ccccc5O4)CC3)nc(N)c2cc1OC` (configuration not stated), the “fluorescence, relative to Rose Bengal” value was -0.287% [at 46 µM] (inactive). Still for that read-out and setting: in the case of `CC1=CCCC(C)(C)C12CCC(C)O2` (configuration not stated) it was -0.687% (inactive). On to `Nc1ccccc1S(=O)(=O)c1ccccc1`, for which the “fluorescence, relative to Rose Bengal” value is 0.0071% (inactive). Still for that read-out and setting: then `COc1ccc(C(=O)c2ccc(OC)cc2O)c(O)c1`, with 0.306% (inactive); and `C=CC1CC2C=CC1C2` (configuration not stated), with -0.0026% (inactive). Same read-out and setting: in the case of `CC(=O)c1ccc2c(c1)N(CCCN1CCC(CCO)CC1)c1ccccc1S2` it was -0.311% [at 18.6 µM] (inactive). Regarding `COC(=O)c1ccc(I)cc1S(=O)(=O)NC(=O)Nc1nc(C)nc(OC)n1`, the “fluorescence, relative to Rose Bengal” value is -0.004% (inactive). Consider `COC(=O)C1=C(C)NC(COC(N)=O)=C(C(=O)OC(C)C)C1c1cccc(Cl)c1Cl` (configuration not stated), for which the “fluorescence, relative to Rose Bengal” value was 0.209% [at 46 µM] (inactive).
